The test system of one assay is Klebsiella pneumoniae. Conditions: Concentration 32 ug.mL-1;; ASSAY_TEST Inhibition of Bacterial Growth; detection method Absorption (OD600); MEDIA CAMHB; plate type 384well; NBS; CORNING #3640; time 18 hr.
For another assay, the system named is Candida albicans. The following applies: Concentration 32 ug.mL-1; ASSAY_TEST Inhibition of Fungal Growth; detection method Absorption (OD530).
A further assay deals with Cryptococcus neoformans. Conditions: Concentration 32 ug.mL-1; ASSAY_TEST Inhibition of Fungal Growth; detection method Resazurin; Absorption (OD600-OD570); plate type 384well; NBS; CORNING #3640.

Measured potencies and affinities stand elsewhere.

For `Cc1cc(C)cc(NC(=O)Cn2nc3c(N4CCCC4)nccn3c2=O)c1`, the Inhibition in the assay with Klebsiella pneumoniae was 18.22%; with Candida albicans it was 0.29%; with Cryptococcus neoformans, -23.65%.
On to `COC(=O)c1ccc(NC(=O)CSc2nnc3ccc(C(=O)Nc4cccc(F)c4)cn23)cc1`, for which the Inhibition in the assay on Klebsiella pneumoniae is 4.63%; in the assay with Candida albicans it was 2.52%; in the assay with Cryptococcus neoformans it was -5.98%.
Take `O=C(Cn1nc2c(Oc3ccccc3)nccn2c1=O)Nc1ccc(Cl)cc1`: the Inhibition with Klebsiella pneumoniae is 8.01%; in the assay on Candida albicans, -0.31%; with Cryptococcus neoformans it was -10.29%.
The matching figures for `CCC(Sc1nnc2c(=O)n(-c3ccccc3)ccn12)C(=O)Nc1cc(F)ccc1F` (stereo not given): 10.28%, 0.38% and -17.31%.
On to `Cc1ccc(NC(=O)Cn2c(=O)c3nnc(C(C)C)n3c3ccccc32)cc1`, for which the Inhibition is given as 2.07% in the assay with Klebsiella pneumoniae, 1.19% in the assay on Candida albicans and -10.22% in the assay on Cryptococcus neoformans.
The matching figures for `CCOC(=O)c1ccc(NC(=O)Cn2nc3ccc(S(=O)(=O)C(C)(C)C)nn3c2=O)cc1`: 4.44%, 15.58% and -19.66%.
For `Cc1ccc(-c2cc3c4nnc(SCC(=O)Nc5cccc(Br)c5)n4ccn3n2)cc1`, in that order: 4.45%, 7.43% and -29.25%.
The matching figures for `COc1cccc(-n2ccn3c(SCC(=O)c4ccc(OC)c(OC)c4)nnc3c2=O)c1`: 7.59%, 4.83% and -8.41%.
For `Cc1ccc(-c2cc3c4nn(CC(=O)NCc5ccccc5)c(=O)n4ccn3n2)cc1C`, the Inhibition in the assay with Klebsiella pneumoniae is on record as 9.36%; in the assay on Candida albicans it was 4.46%; in the assay with Cryptococcus neoformans it was -12.84%.
For `COC(=O)c1ccccc1NC(=O)Cn1nc2c(Oc3cccc(OC)c3)nccn2c1=O`, the Inhibition is recorded as -16.2% with Klebsiella pneumoniae, 1.71% in the assay on Candida albicans and -7.59% in the assay on Cryptococcus neoformans.
The matching figures for `C=Cc1ccc(CN(c2ccc(C(C)C)cc2)S(=O)(=O)c2cccn3c(C)nnc23)cc1`: 4.48%, 1.49% and -4.15%.
The matching figures for `O=C(Cn1nc2c3cc(-c4ccc(F)cc4)nn3ccn2c1=O)Nc1ccc2c(c1)OCCO2`: 11.81%, 2.29% and -25.22%.
The matching figures for `CCc1nnc2c(SCC(=O)Nc3ccc(C)cc3Br)nc3ccccc3n12`: 6.8%, 1.54% and -14.73%.
As to `COc1cccc(NC(=O)Cn2nc3c(=O)n(-c4ccc(Br)cc4)ccn3c2=O)c1`, the Inhibition in the assay on Klebsiella pneumoniae is 6.98%; in the assay on Candida albicans, 1.08%; with Cryptococcus neoformans it was -6.3%.
In the case of `COc1cc(NC(=O)Cn2nc3c(Sc4cccc(F)c4)nccn3c2=O)cc(OC)c1`, the Inhibition was 4.9% with Klebsiella pneumoniae, 1.46% in the assay with Candida albicans and -6.36% in the assay with Cryptococcus neoformans.
The matching figures for `CC(C)c1nnc2c(SCC(=O)Nc3ccc(Cl)cc3C(F)(F)F)nc3ccccc3n12`: 1.04%, 3.28% and -8.02%.
As for `CC(C)(C)Sc1ccc2nn(CC(=O)Nc3ccccc3Cl)c(=O)n2n1`, the Inhibition is 9.71% in the assay with Klebsiella pneumoniae, 5.29% in the assay on Candida albicans and -25.66% in the assay on Cryptococcus neoformans.
The matching figures for `Cc1ccccc1Cn1nc2c(=O)n(-c3ccc(Br)cc3)ccn2c1=O`: 14.05%, 0.14% and -2.03%.
The matching figures for `Cc1cc(Br)ccc1NC(=O)Cn1nc2c(Sc3cccc(F)c3)nccn2c1=O`: 4.98%, 6.11% and -9.53%.
As for `O=c1n(Cc2c(F)cccc2Cl)nc2ccc(-c3ccccc3)nn12`, the Inhibition with Klebsiella pneumoniae is recorded as -0.01%; in the assay on Candida albicans, 8.72%; with Cryptococcus neoformans, -10.32%.
For `COc1cc(NC(=O)Cn2nc3c(Oc4ccccc4)nccn3c2=O)cc(OC)c1OC`, in that order: 10.24%, 3.29% and -9.79%.
The matching figures for `COc1cccc(CN(c2ccc(F)c(F)c2)S(=O)(=O)c2ccc3nnc(C)n3c2)c1`: 7.43%, 1.78% and -8.55%.
For `Cc1nnc2c(S(=O)(=O)N(Cc3ccc(F)cc3)c3ccc(Cl)cc3)cccn12`, in that order: 5.76%, 4.67% and -7.17%.
With `Cc1cc2nn(CC(=O)Nc3cc(F)ccc3F)c(=O)n2c(Nc2ccc(C)c(F)c2)n1`, the figures for the Inhibition with Klebsiella pneumoniae, in the assay with Candida albicans and in the assay with Cryptococcus neoformans were 8.03%, 1.75% and -8.46%, respectively.
The matching figures for `COc1cc(NC(=O)Cn2nc3ccc(SC4CCCCC4)nn3c2=O)cc(OC)c1`: 6.28%, 4.08% and -40.43%.
With `COC(=O)c1ccc(NC(=O)Cn2nc3c4cc(-c5ccc(F)cc5)nn4ccn3c2=O)cc1`, the Inhibition in the assay on Klebsiella pneumoniae is reported as 11.64%; with Candida albicans, 3.5%; in the assay with Cryptococcus neoformans, -12.29%.
For `Cc1cc(C)c(C(=O)CSc2nnc3c(=O)n(-c4ccc(F)c(F)c4)ccn23)cc1C`, the Inhibition is 9.61% in the assay with Klebsiella pneumoniae, 5.94% in the assay on Candida albicans and -8.7% in the assay with Cryptococcus neoformans.
For `O=C(Cn1nc2c(N3CCOCC3)nc3ccccc3n2c1=O)Nc1ccccc1Br`, in that order: 11.27%, 1.17% and -27.52%.
The matching figures for `O=c1c2sccc2n2c(=O)n(Cc3c(F)cccc3Cl)nc2n1CCc1ccccc1`: 4.07%, 1.94% and -23.82%.
On to `CCOC(=O)c1ccc(NC(=O)CSc2nc3ccccc3n3c(C(C)C)nnc23)cc1`, for which the Inhibition in the assay with Klebsiella pneumoniae is on record as 8.56%; with Candida albicans, -0.16%; in the assay with Cryptococcus neoformans, -11.29%.

The values above are taken from ChEMBL document CHEMBL4513146, “CO-ADD screening of Karazin Kharkiv National University (Ukraine) compounds”.
